Source: PubChem BioAssay (EPA / NIEHS)
Activity calls are given as the source filed them. How the source made its calls: active means hit-call score of the fitted dose curve at least 0.9, where 1 is the maximum; inactive means score below 0.9.

Key:
[1] = read-out: Monokine induced gamma interferon (MIG), CXCL9 (gene 4283); assay: BSK_BE3C_MIG: BioMAP Diversity Plus: BE3C Assay for Monokine induced gamma interferon (MIG) Biomarker Activity (AID 2283035); conditions: primary human bronchial epithelial cells; actives raise or lower the signal
Outline: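 hu bronchial epithelial 1° cells, 24 h cpd; MIG by ELISA; bidirectional fit, DMSO = baseline.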

[2] = read-out: Transforming growth factor beta 1 (TGFb1), TGFB1 (gene 7040); assay: BSK_BE3C_TGFb1: BioMAP Diversity Plus: BE3C Assay for Transforming growth factor beta 1 (TGFb1) Biomarker Activity (AID 2283036); conditions: primary human bronchial epithelial cells; actives raise or lower the signal
Outline: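 TGF-b1 measured via ELISA, 24 h after chemical dosing of human bronchial epithelial cells (BE3C). Overt cytotoxicity assessed in parallel by SRB (0.1%, TCA-fixed, 560 nm); analysis bidirectional relative to DMSO.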

[3] = read-out: Plasminogen activator inhibitor-1 (PAI1), SERPINE1 (gene 5054); assay: BSK_BE3C_PAI1: BioMAP Diversity Plus: BE3C Assay for Plasminogen activator inhibitor-1 (PAI1) Biomarker Activity (AID 2283037); conditions: primary human bronchial epithelial cells; actives raise or lower the signal
Outline: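 In this multiplexed primary-cell system, bronchial epithelial cells receive test chemical and are sampled at 24 h. PAI-1 is read by ELISA, with DMSO serving as negative control for bidirectional fitting.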

[4] = read-out: Interleukin-6 (IL6), IL6 (gene 3569); assay: BSK_CASM3C_IL6: BioMAP Diversity Plus: CASM3C Assay for Interleukin-6 (IL6) Biomarker Activity for (AID 2283040); conditions: primary human coronary artery smooth muscle cells; actives raise or lower the signal
[5] = read-out: Tissue plasminogen activator (tPA), PLAT (gene 5327); assay: BSK_BE3C_tPA: BioMAP Diversity Plus: BE3C Assay for Tissue plasminogen activator (tPA) Biomarker Activity (AID 2283041); conditions: primary human bronchial epithelial cells; actives raise or lower the signal
Outline: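 Using human lung primary bronchial epithelial cells, tPA was measured by ELISA 24 h after dosing; data fitted relative to DMSO.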

[6] = read-out: Interleukin-8 (IL8), CXCL8 (gene 3576); assay: BSK_CASM3C_IL8: BioMAP Diversity Plus: CASM3C Assay for Interleukin-8 (IL8) Biomarker Activity (AID 2283042); conditions: primary human coronary artery smooth muscle cells; actives raise or lower the signal;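 further: IL-8 protein level quantified by ELISA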
[7] = read-out: Human Leukocyte Antigen - DR isotype (HLADR), HLA-DRA (gene 3122); assay: BSK_CASM3C_HLADR: BioMAP Diversity Plus: CASM3C Assay for Human Leukocyte Antigen - DR isotype (HLADR) Biomarker Activity (AID 2283043); conditions: primary human coronary artery smooth muscle cells; actives raise or lower the signal;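 further: cell-surface HLA-DR protein level quantified by ELISA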
[8] = read-out: Macrophage colony-stimulating factor (MCSF), CSF1 (gene 1435); assay: BSK_CASM3C_MCSF: BioMAP Diversity Plus: CASM3C Assay for Macrophage colony-stimulating factor (MCSF) Biomarker Activity (AID 2283044); conditions: primary human coronary artery smooth muscle cells; actives raise or lower the signal;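 further: M-CSF protein amount quantified by ELISA after 24 h exposure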
[9] = read-out: Low-density lipoprotein receptor (LDLR), LDLR (gene 3949); assay: BSK_CASM3C_LDLR: BioMAP Diversity Plus: CASM3C Assay for Low-density lipoprotein receptor (LDLR) Biomarker Activity (AID 2283045); conditions: primary human coronary artery smooth muscle cells; actives raise or lower the signal;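 further: LDLR protein level on the cell surface quantified by ELISA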
[10] = read-out: Monocyte Chemoattractant Protein-1 (MCP1), CCL2 (gene 6347); assay: BSK_CASM3C_MCP1: BioMAP Diversity Plus: CASM3C Assay for Monocyte Chemoattractant Protein-1 (MCP1) Biomarker Activity (AID 2283046); conditions: primary human coronary artery smooth muscle cells; actives raise or lower the signal;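 further: MCP-1 level quantified by ELISA 24 h after dosing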
[11] = BSK_CASM3C_Proliferation: Cell Proliferation Assessment in the BioMAP Diversity Plus: CASM3C Assay (AID 2283047); conditions: primary human coronary artery smooth muscle cells;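 further: sulforhodamine B total protein stain as relative cell number at 560 nm; sub-confluent cells exposed 48 h before staining; fitted both ways against DMSO so gain or loss of cell number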
[12] = read-out: Monokine induced gamma interferon (MIG), CXCL9 (gene 4283); assay: BSK_CASM3C_MIG: BioMAP Diversity Plus: CASM3C Assay for Monokine induced gamma interferon (MIG) Biomarker Activity (AID 2283048); conditions: primary human coronary artery smooth muscle cells; actives raise or lower the signal;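 further: MIG protein level measured by ELISA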
[13] = read-out: serum amyloid A (SAA), SAA1 (gene 6288); assay: BSK_CASM3C_SAA: BioMAP Diversity Plus: CASM3C Assay for serum amyloid A (SAA) Biomarker Activity (AID 2283049); conditions: primary human coronary artery smooth muscle cells; actives raise or lower the signal;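 further: SAA protein level quantified by ELISA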
[14] = BSK_CASM3C_SRB: Viability Assessment in the BioMAP Diversity Plus: CASM3C Assay (AID 2283050); conditions: primary human coronary artery smooth muscle cells;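 further: total protein by SRB staining as cytotoxicity measure in parallel cultures; cells exposed to compound for 24 h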
[15] = read-out: Thrombomodulin, THBD (gene 7056); assay: BSK_CASM3C_Thrombomodulin: BioMAP Diversity Plus: CASM3C Assay for Thrombomodulin Biomarker Activity (AID 2283051); conditions: primary human coronary artery smooth muscle cells; actives raise or lower the signal;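 further: thrombomodulin protein level measured by ELISA 24 h after dosing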
[16] = read-out: Tissue Factor, F3 (gene 2152); assay: BSK_CASM3C_TissueFactor: BioMAP Diversity Plus: CASM3C Assay for Tissue Factor Biomarker Activity (AID 2283052); conditions: primary human coronary artery smooth muscle cells; actives raise or lower the signal;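 further: cell surface tissue factor protein level read by ELISA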
[17] = read-out: Interferon-gamma inducible Protein 10 (IP10), CXCL10 (gene 3627); assay: BSK_hDFCGF_IP10: BioMAP Diversity Plus: hDFCGF Assay for Interferon-gamma inducible Protein 10 (IP10) Biomarker Activity (AID 2283053); conditions: primary human foreskin fibroblasts; actives raise or lower the signal
Outline: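 Chemical-treated human skin fibroblasts (primary) were sampled at 24 h for IP-10 by ELISA. Both increases and decreases relative to DMSO were scored.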

[18] = read-out: Urokinase-type plasminogen activator receptor (uPAR), PLAUR (gene 5329); assay: BSK_CASM3C_uPAR: BioMAP Diversity Plus: CASM3C Assay for Urokinase-type plasminogen activator receptor (uPAR) Biomarker Activity (AID 2283054); conditions: primary human coronary artery smooth muscle cells; actives raise or lower the signal;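 further: cell-surface uPAR protein level quantified by ELISA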
[19] = read-out: Urokinase-type plasminogen activator receptor (uPAR), PLAUR (gene 5329); assay: BSK_BE3C_uPAR: BioMAP Diversity Plus: BE3C Assay for Urokinase-type plasminogen activator receptor (uPAR) Biomarker Activity (AID 2283039); conditions: primary human bronchial epithelial cells; actives raise or lower the signal
Outline: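 Chemically treated human bronchial epithelial cells (lung primary) are assayed for uPAR by ELISA after 24 h, with data fitted in both directions using DMSO as negative control.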

[20] = read-out: urokinase plasminogen activator (uPA), PLAU (gene 5328); assay: BSK_BE3C_uPA: BioMAP Diversity Plus: BE3C Assay for urokinase plasminogen activator (uPA) Biomarker Activity (AID 2283038); conditions: primary human bronchial epithelial cells; actives raise or lower the signal;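 further: uPA protein level quantified by ELISA in cell cultures; uPA read one day after compound addition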
Outline: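 Bronchial epithelial cells (human, primary); chemical 24 h; uPA by ELISA; bidirectional fit vs DMSO. SRB (0.1%, after 10% TCA fixation, 560 nm) in parallel cultures for cytotoxicity.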

Measured: AC50

CC[C@H]1OC(=O)[C@H](C)[C@@H](O[C@H]2C[C@@](C)(OC)[C@@H](O)[C@H](C)O2)[C@H](C)[C@@H](O[C@@H]2O[C@H](C)C[C@H](N(C)C)[C@H]2O)[C@](C)(O)C[C@@H](C)C(=O)[C@H](C)[C@@H](O)[C@]1(C)O
inactive: [1] | [2] | [3] | [4] | [5] | [6] | [7] | [8] | [9] | [10] | [11] | [12] | [13] | [14] | [15] | [16] | [17] | [18]

CCC(C)(C)C(=O)O[C@H]1C[C@@H](C)C=C2C=C[C@H](C)[C@H](CC[C@@H]3C[C@@H](O)CC(=O)O3)[C@H]21
active: [1] 36.7 µM | [2] 27.1 µM | [3] 31.9 µM | [5] 5.4 µM | [6] 34.2 µM | [7] 20 µM | [8] 20 µM | [9] 20 µM | [10] 32.3 µM | [11] 2.18 µM | [14] 18.3 µM | [15] 0.336 µM | [16] 3.97 µM | [17] 31.4 µM | [18] 29.2 µM
inactive: [4] | [12] | [13]

COC(=O)CC(=O)OC
inactive: [1] | [2] | [3] | [19] | [4] | [5] | [6] | [7] | [8] | [9] | [10] | [11] | [12] | [13] | [14] | [15] | [16] | [17] | [18]

C1N2CN3CN1CN(C2)C3
inactive: [1] | [2] | [3] | [4] | [5] | [6] | [7] | [8] | [9] | [10] | [11] | [12] | [13] | [14] | [15] | [16] | [17] | [18]

O=P(OC(CCl)CCl)(OC(CCl)CCl)OC(CCl)CCl
inactive: [1] | [2] | [3] | [4] | [5] | [6] | [7] | [8] | [9] | [10] | [12] | [13] | [14] | [16] | [17] | [18]
active: [11] 20 µM | [15] 15.7 µM

CC(C)c1cccc(C(C)C)c1N1C(=O)c2ccc(O)cc2C1=O
inactive: [20] | [4] | [6] | [10] | [12] | [15] | [16]
active: [1] 26.3 µM | [3] 9.07 µM | [5] 27.2 µM | [7] 14.1 µM | [8] 32 µM | [9] 36.3 µM | [11] 20 µM | [13] 26.1 µM | [14] 20 µM | [17] 27.9 µM | [18] 20 µM

O=C(OC[C@H]1O[C@@H](OC(=O)c2cc(O)c(O)c(OC(=O)c3cc(O)c(O)c(O)c3)c2)[C@H](OC(=O)c2cc(O)c(O)c(OC(=O)c3cc(O)c(O)c(O)c3)c2)[C@@H](OC(=O)c2cc(O)c(O)c(OC(=O)c3cc(O)c(O)c(O)c3)c2)[C@@H]1OC(=O)c1cc(O)c(O)c(OC(=O)c2cc(O)c(O)c(O)c2)c1)c1cc(O)c(O)c(OC(=O)c2cc(O)c(O)c(O)c2)c1
inactive: [3] | [4] | [6] | [8] | [9] | [12] | [13] | [14] | [15] | [16] | [18]
active: [1] 10.2 µM | [2] 9.35 µM | [19] 4.13 µM | [5] 1.45 µM | [7] 6.1 µM | [10] 6.1 µM | [11] 10 µM | [17] 0.986 µM

Nc1cccc(N)c1
inactive: [1] | [2] | [3] | [4] | [5] | [6] | [7] | [8] | [9] | [10] | [11] | [12] | [13] | [14] | [15] | [16] | [17] | [18]

COc1ccc2sc(C(=O)Nc3nnn[nH]3)c(OC(C)C)c2c1
active: [2] 9.17 µM | [3] 12.9 µM | [5] 13.9 µM | [6] 29.4 µM | [7] 13.3 µM | [8] 19.9 µM | [10] 15.8 µM | [11] 11.1 µM | [13] 19.9 µM | [14] 15.5 µM | [15] 8.49 µM | [16] 7.08 µM | [17] 13.6 µM | [18] 13 µM
inactive: [1] | [19] | [9] | [12]

O=C1OC(=O)C2C3C=CC(C3)C12 (stereo not given)
inactive: [1] | [2] | [3] | [19] | [4] | [5] | [6] | [7] | [8] | [9] | [10] | [11] | [12] | [13] | [14] | [15] | [16] | [17] | [18]

O=C(O)c1cccc(Oc2ccccc2)c1
inactive: [1] | [2] | [3] | [4] | [5] | [6] | [7] | [8] | [9] | [10] | [11] | [12] | [13] | [14] | [15] | [16] | [17] | [18]

C=CC(=C)CCC=C(C)C
inactive: [1] | [2] | [3] | [4] | [5] | [6] | [7] | [8] | [9] | [10] | [11] | [12] | [13] | [14] | [15] | [16] | [17] | [18]

CCCCCCCCO
inactive: [1] | [2] | [3] | [4] | [5] | [6] | [7] | [8] | [9] | [10] | [11] | [12] | [13] | [14] | [15] | [16] | [17] | [18]

CCCCC(CC)COC(=O)CCCCCCCCC(=O)OCC(CC)CCCC (stereo not given)
active: [11] 7.33 µM | [17] 6.18 µM
inactive: [1] | [2] | [3] | [4] | [5] | [6] | [7] | [8] | [9] | [10] | [12] | [13] | [14] | [15] | [16] | [18]
